# ELG1 genotox – induces genotoxicity in HEK293T cells with luciferase-tagged ELG1. HEK293T ELG1-luciferase reporter, luminescence, 16 h. Potency, µM (series often up to 46 µM), for the others: at the top dose activity change, positive = activation, hits mostly activators. hit rate 1.3% among 330,000. AID 504466; further: % of control where 0% means no effect; nearly all actives have a fitted effect of over 60% in size
#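 Cells (2,000/well) expressing the ELG1-luciferase fusion are dosed by pin tool and kept 16 hr at 37 °C, 5% CO2. Signal comes from ONE-Glo luciferase reagent after 30 min at room temperature.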
# NPC1 promoter act – activators of NPC1 promoter; hit rate 2.4% among 320,000; Potency, µM (doses to about 9.22 µM), without a hit: at the highest dose activation, most hits filed as activators; AID 485313; Huh7 NPC1 promoter luciferase reporter, 24 h; further: % of control where 0% means no effect; nearly all actives have a fitted effect of over 60% in size
#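 NPC1 promoter–luciferase Huh7 cells; 24 h compound; luminescence.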
# Rab9 prom act – Rab9 promoter activation | Huh7 Rab9 promoter-luciferase reporter, luminescence, 24 h | Potency, µM (titrated, usually from 9.22 µM), inactives show top-dose activation, negative = inhibition, actives largely listed as activators | hit rate 2.8% among 320,000 | AID 485297; further: % of control where 0% means no effect; nearly all actives have a fitted effect of over 60% in size
#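 Luciferase signal after 10 min detection reagent at ambient indicates Rab9 promoter upregulation; stably transfected Huh7 cells were treated 24 h with compound in DMSO at 37 °C, 5% CO2.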
# SMN2 splice up – enhancers of SMN2 splice variant expression | AID 1458 | Potency, µM (series often up to 46.1 µM), for the others: at the highest dose activity change, positive = activation, hits mostly activators | hit rate 2.8% among 210,000 | HEK293 SMN2-luciferase splicing reporter, luminescence, 30-36 h; further: % of control where 0% means no effect; nearly all actives have a fitted effect of over 55% in size
#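 HEK293 cells carry an SMN2 […]–luciferase reporter in which exon 7 inclusion puts luciferase in frame. Cells were plated 10-12 h before compound addition, then incubated 30-36 h at 37C. ONE-Glo luminescence was read; sodium butyrate at 4.5 mM final served as control.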
# FLuc modulator – counter-screen for miR-21 project: firefly luciferase inhibitors or activators; purified FLuc, Km substrates, luminescence inhibition; Potency, µM (doses to about 57.5 µM), for inactives: top-dose activity change, negative = inhibition, most hits filed as inhibitors; hit rate 6.9% among 360,000; AID 588342;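 further: plate controls were vehicle for no effect and reference inhibitor for full effect; nearly all actives have a fitted effect of over 55% in size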
# Target sequence (P08659 whole entry, looked up): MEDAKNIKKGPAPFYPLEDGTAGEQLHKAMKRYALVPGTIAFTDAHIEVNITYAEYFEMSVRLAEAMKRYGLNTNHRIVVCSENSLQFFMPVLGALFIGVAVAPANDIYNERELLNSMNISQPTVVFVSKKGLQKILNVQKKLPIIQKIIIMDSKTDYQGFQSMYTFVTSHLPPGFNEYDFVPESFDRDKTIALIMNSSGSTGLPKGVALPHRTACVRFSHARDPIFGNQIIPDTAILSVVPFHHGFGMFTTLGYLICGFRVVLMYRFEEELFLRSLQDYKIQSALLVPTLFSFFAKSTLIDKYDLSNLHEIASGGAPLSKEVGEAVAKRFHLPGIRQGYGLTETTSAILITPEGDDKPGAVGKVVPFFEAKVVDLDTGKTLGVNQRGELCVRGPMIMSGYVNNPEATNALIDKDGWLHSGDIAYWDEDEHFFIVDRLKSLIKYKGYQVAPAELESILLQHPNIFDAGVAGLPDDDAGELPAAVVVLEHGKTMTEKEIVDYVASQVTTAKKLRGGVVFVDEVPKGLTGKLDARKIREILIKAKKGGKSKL
#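 Purified P. pyralis luciferase, 10 nM final, with Km-level 10 uM D-luciferin and 10 uM ATP in 50 mM Tris acetate pH 7.5, 10 mM Mg acetate, 0.01% Tween-20, 0.05% BSA; 6-point qHTS titration about 60 µM downward; luminescence read.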
# * hit, by the source's call; ? = inconclusive; nt = no result shown; [ ] = another dose, or the depositor's remark. Sampled rows, rich in hits. Any-hit rate of the full collection: about 7.5%. The call rests on the fitted dose curve; in most records, active means well fitted curve in the direction sought with a large enough effect; inconclusive means small, poorly fitted or top-dose-only effect, or another doubt; inactive means no such curve, though single readings can be large; an effect the other way counts as inactive or inconclusive. Potency means the concentration at half of the fitted maximal effect.
SMILES,ELG1 genotox,NPC1 promoter act,Rab9 prom act,SMN2 splice up,FLuc modulator
CCOC(=O)C(C)Sc1nc(-c2ccccn2)ncc1OC (stereo not given),-4%,-3%,-3%,-12%,2%
CCOC(=O)c1cc2c(ccc3ccccc32)oc1=O,5%,-1%,-5%,nt,?
O=c1nc2c(-c3cccc(Br)c3)n[nH]n2c2ccccc12,?,?,3.5µM*,nt,4.8µM*
O=C(CCCC(=O)N/N=C\c1ccccn1)N/N=C\c1ccccn1,0%,-3%,1%,nt,5%
CCCCCCCNC1=CC(=O)CC(c2ccco2)C1 (stereo not given),1%,-2%,-2%,6%,-17%
COc1ccc(CCNC(=O)c2[nH]c(C)c(C(C)=O)c2C)cc1OC,-1%,2%,3%,?,6%
COc1cc(OC)c([N+](=O)[O-])cc1/C=N/NC(=O)c1ccncc1,11%,-1%,26%,11%,-15%
COc1cccc(N2CCN(C(=O)c3ccc(C)c(NC(=O)c4nsc5ccccc45)c3)CC2)c1,nt,nt,nt,nt,-2%
O=C(Nc1nnc(S(=O)(=O)N2CCOCC2)s1)c1ccccc1F,6%,-3%,-3%,nt,0%
CCOC(=O)c1sc(=NC(=O)c2cccc(OC)c2)n(C)c1C,15%,3.5µM*,1.6µM*,nt,?
CCOc1cc(CNCc2ccncc2)cc(Cl)c1OC,1%,-2%,-7%,-2%,0%
O=C(CSc1nc2ccccc2n1Cc1ccccc1)N1CCN(c2ccc(F)cc2)CC1,nt,nt,nt,2%,0%
COC(=O)c1ccccc1S(=O)(=O)N(Cc1cc2cc3c(cc2[nH]c1=O)OCO3)C1CCCCC1,-3%,0%,-4%,?,4%
CC1CCN(C(=O)c2ccc3c(c2)NC(=O)/C(=C/c2ccccc2)S3)CC1,2%[9.26 µM],-5%,-1%,nt,-16%
N#CCC(=O)N/N=C\c1cccc(OC/C=C/c2ccccc2)c1,?,0.56µM*,?,nt,13µM*
CC1CCCC(C)N1C(=O)COc1ccc(F)cc1 (stereo not given),0%,0%,1%,-6%,0%
COCCNC(=O)Cn1cc(/C=N/NC(=O)c2ccc(Oc3ccc(O)cc3)cc2)c2ccccc21,-7%,0%,-2%,-7%,11µM*
CN1CCN(c2ccc(NC(=O)c3cccs3)cc2)CC1,?,3.2µM*,0.56µM*,11µM*,12µM*
CC1(C)Cc2ccccc2C(N/N=C/c2ccc(Cl)cc2)=N1,-5%,-2%,-3%,-8%,17µM*
Nc1cc(N)nc(SCCOc2ccccc2F)n1,?,28%,?,13µM*,?
CCN(CC)S(=O)(=O)c1ccc(N2CCOCC2)c(NC(=O)c2sccc2C)c1,-3%,nt,nt,nt,nt
Cc1ccc(C(=O)COC(=O)c2cc(=O)[nH]c3ccccc23)cc1C,21µM*,2%,?,21%,1.1µM*
CCC(=O)NNc1nc2c(F)cc(F)cc2s1,3%,-1%,0%,7%,3%
Cc1ccc(OCC(=O)Nc2nnc(S(=O)(=O)N3CCCCC3)s2)cc1,-1%,0%,-6%,nt,-18%
COCCNC(=O)C1(CC(C)C)C=CCN1C(=O)c1ccccc1 (stereo not given),nt,nt,nt,24%,nt
SMILES,ELG1 genotox,NPC1 promoter act,Rab9 prom act,SMN2 splice up,FLuc modulator
O=C(Nc1ccc(N2CCCCC2)cc1)c1cccnc1,9.2µM*,?,?,22µM*,21µM*
C/C(=N/Nc1nc(-c2ccccc2)cc(-c2ccccc2)n1)c1ccc(N)cc1,-4%,0%,-9%,?,5.4µM*
CCOCCCNC(=O)C1CCN(c2nc3ccc(C)cc3[nH]2)CC1,nt,nt,nt,nt,0%
O=C(Nc1nc2ccc(S(=O)(=O)N3CCOCC3)cc2s1)c1cccs1,3%,27%,28%,nt,19µM*
Oc1ccc(NCc2ccccc2OCc2ccc(Cl)cc2)cc1,nt,nt,nt,22µM*,21µM*
Cc1ccccc1OCC(O)Cn1c(NCc2ccco2)nc2c1c(=O)[nH]c(=O)n2C (stereo not given),22%,2%,-3%,?,5%
C(=N\N1CCN(c2ccccn2)CC1)/c1cccc2ccccc12,-3%,2%,2%,nt,17µM*
CC1Oc2ccccc2N(CC(=O)NCc2ccccc2)C1=O (stereo not given),?,?,4µM*,nt,?
